# The whole screen tested about 1,300 compounds, of which about 270 (21%) were called active.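 The calls were made as follows: active = dose-dependent rise or fall in viability, either side of zero, with half-maximal concentration at or below a set limit; inconclusive = flat curve at 30 to 70% viability loss, or poor fit; inactive = flat within 30% either way, or potency beyond limit.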 Not all results are given here. Where a call stands in place of a potency, no number is given. Potency and affinity values are given separately.
# Test: A375 melanoma cell viability reduction, dose response, counter-screen for MITF modulator project, cherry-pick samples, set 2 (AID 540335);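 also: A375 human melanoma cells which do not depend on MITF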
# Settings: CellTiter-Glo ATP luminescence, 24 h; series mostly up to 35 µM
row,Compound,outcome
1,COc1cc(OC)cc(-c2oc(=O)c3cc(OC)c(OC)cc3c2C(F)(F)F)c1,inactive
2,CCN1CCN(c2ccc(Nc3ccnc4ccccc34)cc2)CC1,inactive
3,CCOc1ccc(NC(=O)Nc2cccc(C(=O)O)c2)cc1,inactive
4,O=C(Nc1nnc(Cc2ccccc2)s1)c1ccccc1,inactive
5,Cc1ccc(/C=N/Nc2ccc(C(=O)O)cc2)s1,inactive
6,O=C(c1ccc([N+](=O)[O-])s1)N1CCN(c2ccccn2)CC1,inactive
7,C/C(=N\NC(=O)C(c1ccccc1)c1ccccc1)c1ccccn1,inactive
8,O=c1c2ccccc2cnn1CCOc1ccccc1,inactive
9,Cc1nc2ccccc2n1/N=C/c1ccc([N+](=O)[O-])s1,inactive
10,CN(C)C1CCN(Cc2cc(COCc3ccccc3)c3cccnc3c2O)C1 (stereo not given),inactive
11,CCCOCc1ccc(O)c2ncccc12,inactive
12,Cc1cc(C(C)(C)C)cc(C)c1Cn1c2[n+](c3ccc(C(F)(F)F)cc31)CCCCC2,inactive
13,Cc1ccc(-n2nnnc2CNC(=O)c2ccc([N+](=O)[O-])o2)cc1C,inactive
14,Cc1nc2nc(C)c(NS(=O)(=O)c3ccc4c(c3)CCCC4)c(=O)n2[nH]1,inactive
15,CCCN(CCC)C1=CC(=[N+]2CCCC2)CC(C)(C)C1,inactive
16,CN(Cc1ccccc1)C1=CC(=[N+]2CCCC2)CC(C)(C)C1,inactive
17,CN(C)S(=O)(=O)c1ccc(-c2csc(N/N=C/c3ccco3)n2)cc1,inactive
18,COc1ccc(C(=O)N/N=C/c2cc(Br)ccc2O)cc1OC,inactive
19,CCOc1ccc(N/C=C/C(=O)c2ccc(OC)c(OC)c2)cc1,inactive
20,Cc1ccc(-c2n[nH]c(=O)c3ccccc23)cc1S(=O)(=O)NCC1CCCO1 (stereo not given),inactive
21,COc1ccc(C(=O)/C=C/C(=O)N(CC(=O)NC2CCCCC2)Cc2ccc(F)cc2)c(O)c1,inactive
22,COc1ccc(N/N=C/c2c(C(=O)O)ccc3ccccc23)cc1,inactive

row,Compound,outcome
1,COc1ccc(NC(=O)NC(=O)c2ccccc2)cc1,inactive
2,N#CC(C#N)=C1C=CC=CN1/C(=C\c1ccco1)C(=O)c1ccc(Cl)cc1,inactive
3,COc1ccccc1-c1cc(C(F)(F)F)nc(S(C)(=O)=O)n1,inactive
4,Cc1ccc2c(C(=O)CCl)c(C)[nH]c2c1,inactive
5,COc1ccc(C(=O)C(CN2CCOCC2)c2ccccc2)cc1 (stereo not given),inactive
6,O=S(=O)(CC(CN1CCCCC1)N1CCCCC1)c1ccc2ccccc2c1 (stereo not given),inactive
7,CC(NC(=O)C12CC3CC(CC(C3)C1)C2)C(=O)NN=Cc1ccc([N+](=O)[O-])o1 (stereo not given),inactive
8,COC1=C(c2ccccc2)C(=O)c2ccccc2C1=O,inactive
9,COc1ccc(-c2nc(-c3ccccc3OC)no2)cc1OC,inactive
10,CN1CCN(C2=C(NS(=O)(=O)c3cccs3)C(=O)c3ccccc3C2=O)CC1,inactive
11,COc1ccc2nc(C)cc(NCc3cccc(C(F)(F)F)c3)c2c1,inactive
12,O=C1C=CC(=C(c2ccc(O)cc2)c2ccc(O)cc2)C=C1,inactive
13,CC(C)(C)C(=O)/C(=C/c1ccncc1)n1cncn1,inactive
14,O=C(Nc1ccc2oc(-c3cccnc3)nc2c1)c1ccc([N+](=O)[O-])o1,inactive
15,COc1ccccc1NC(=O)c1nc(S(=O)(=O)Cc2ccccc2)ncc1Cl,inactive
16,CC(=O)Nc1ccc(NC(=O)c2nc(S(=O)(=O)Cc3ccccc3)ncc2Cl)cc1,inactive
17,Cc1ccc(C(=O)c2cccc(N)c2)cc1C,inactive
18,COc1cc(NC(=O)COc2cc(O)c3c(c2)OC(C)(C)CC3=O)cc(OC)c1OC,inactive
19,O=C(CCl)Nc1cccc(S(=O)(=O)N2CCCCCC2)c1,inactive
20,Cc1cc(/C(N)=N/OC(=O)c2ccc(Cl)cc2)no1,inactive
21,CCCCN1CCc2c1nc1ccc(Br)cc1c2N,inactive
22,O=C(COC(=O)c1ccccc1C(=O)c1ccc(Cl)c([N+](=O)[O-])c1)NC1CC1,inactive

row,Compound,outcome
1,CCOc1ccc(-c2ccc(SC)nn2)cc1,inactive
2,Cc1ccc(C(=O)N/N=C\c2ccc([N+](=O)[O-])s2)cn1,inactive
3,CCN(CC)CCNC(=O)C1CCN(S(=O)(=O)c2c(C)noc2/C=C/c2ccccc2F)CC1,inactive
4,Cc1cc(C)cc(OCC(=O)N/N=C/c2ccc([N+](=O)[O-])o2)c1,inactive
5,N=c1n(CCN2CCCC2)c2ccccc2n1CC(O)c1ccc(Cl)c(Cl)c1 (stereo not given),inactive
6,O=C(CNc1cccc2ccccc12)N/N=C/c1ccc([N+](=O)[O-])o1,inactive
7,Cc1ccccc1C(=O)N/N=C/c1ccc([N+](=O)[O-])s1,inactive
8,Cc1cc2ncn(/N=C/c3ccc([N+](=O)[O-])o3)c2cc1C,inactive
9,O=C(N/N=C/c1ccc([N+](=O)[O-])o1)c1cc2ccccc2o1,inactive
10,CCOC(=O)CCc1ccc(NC(=O)/C=C/c2ccc([N+](=O)[O-])o2)cc1,inactive
11,CC1(C(=O)N/N=C/c2ccc([N+](=O)[O-])o2)CC1(Br)Br (stereo not given),inactive
12,CC(C)n1cc(/C=C/c2cc[n+](C)cc2)c2ccccc21,inactive
13,COc1ccc(-n2c(C)cc(C(=O)CCl)c2C)cc1,inactive
14,CCOc1ccc(-n2c(C)cc(C(=O)CCl)c2C)cc1,inactive
15,O=C(Nc1ccc2nc3n(c(=O)c2c1)CCCCC3)c1cc([N+](=O)[O-])ccc1F,inactive
16,CCOC(=O)c1nnn(-c2ccc([N+](=O)[O-])cc2[N+](=O)[O-])c1C,inactive
17,Cc1ccc(NC(=O)CCl)cc1S(=O)(=O)N1CCCCCC1,inactive
18,O=C(Nc1ccc(-c2nc3ncccc3o2)cc1)c1ccc([N+](=O)[O-])o1,inactive
19,CCN(CC)CCn1nc2c3c(cccc3c1=O)-c1ccccc1-2,inactive
20,Cc1ccc(NC(=O)CN(C)C(=O)Cn2ncc(Cl)c(Cl)c2=O)cc1,inactive
21,COc1cc(C2C(C#N)=C(N)Oc3cc4c(cc32)OCO4)cc(OC)c1OC (stereo not given),inactive

# From PubChem BioAssay AID540335 (Broad Institute, 2011)
